Structures are written as SMILES. Inconclusive results are not listed. Entries that show only a call come without a potency. Calls of active or inactive are those of the source. Calls come from the whole dose curve; as a rule, active = well fitted curve in the direction sought with a large enough effect; inconclusive = small, poorly fitted or top-dose-only effect, or another doubt; inactive = no such curve, though single readings can be large; an effect the other way counts as inactive or inconclusive.
Potency is the fitted concentration of half-maximal effect.

The nature of one experiment: MultiTox-Fluor Cytotoxicity Assay - LYMP1-001 - Dead Cells (AID 946). Particulars: LYMP1-001 lymphoblastoid cells, dead-cell protease fluorescence; series mostly up to 92.2 µM. Put shortly: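 Cytotoxicity as increased dead-cell protease fluorescence (bis-AAF-R110, 485/520 nm), read 60 min after MultiTox-Fluor reagent. Human lymphoblastoid line exposed 16 h; Hill-fitted AC50, with DMSO as 0% and 15 uM tetraoctylammonium bromide as 100%.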
As for `Cc1cc(Nc2ccc(O)cc2)ccc1N`, the Potency result was “inactive”.
Regarding `CN(C)c1ccc(C2(c3ccc(N(C)C)cc3)OC(=O)c3cc(N(C)C)ccc32)cc1`, the Potency entry was “inactive”.
On the same count and under the same terms, the same measure for `O=C(OCC(COC(=O)c1ccccc1)(COC(=O)c1ccccc1)COC(=O)c1ccccc1)c1ccccc1`: “inactive”.
Still for that read-out and setting: the entry for `ClC1=C(Cl)C(Cl)(Cl)C(Cl)=C1Cl` is “inactive”; for `CC(=O)Nc1ccc(C(=O)CCl)cc1` it is 25.1 µM (active).
With `Nc1ccc2cc3ccccc3cc2c1`, the Potency entry was “inactive”.
Same read-out and setting: the same measure for `c1ccc2c(c1)-c1cccc3c1c-2cc1ccccc13`: “inactive”; for `O=C=Nc1ccc(Cc2ccc(N=C=O)cc2)cc1`: “inactive”; for `O=[N+]([O-])c1cc([N+](=O)[O-])c2ccc(S(=O)(=O)O)cc2c1O`: “inactive”.
On the same count and under the same terms, the figure for `Cc1cc(O)c(C(C)(C)C)cc1Sc1cc(C(C)(C)C)c(O)cc1C` is 31.6 µM (active); for `CNc1ccc(O)cc1` it is 25.1 µM (active).
The same measure, in the same setting: the same measure for `C=CC(=O)OCCOCCOC(=O)C=C`: 50.1 µM (active); for `O=C1OC2(c3cc(Br)c(O)c(Br)c3Oc3c2cc(Br)c(O)c3Br)c2c(Cl)c(Cl)c(Cl)c(Cl)c21`: “inactive”.
With `Oc1ccc2cc(SSc3ccc4cc(O)ccc4c3)ccc2c1`, the Potency entry is “inactive”.
With `c1ccc2c(c1)ccc1cc3c(ccc4ccccc43)cc12`, the Potency result is “inactive”.
With `C/C=C1\C(=O)C[C@H]2[C@@H]3CCC4=CC(=O)CC[C@]4(C)[C@H]3CC[C@]12C`, the Potency was 50.1 µM (active).
Still for that read-out and setting: the same measure for `C=C(C)c1ccccc1`: “inactive”.
Same read-out and setting: the same measure for `Cc1ccc(S(=O)(=O)Oc2ccc(N=Nc3ccc(-c4ccc(N=Nc5c(O)ccc6cc(S(=O)(=O)O)cc(S(=O)(=O)O)c56)c(C)c4)cc3C)cc2)cc1`: “inactive”.

The next experiment can be described thus: MultiTox-Fluor Cytotoxicity Assay - LYMP1-001 - Live Cells (AID 947). To be noted: LYMP1-001 lymphoblastoid cells, live-cell protease fluorescence viability; series mostly up to 92.2 µM.
As to `Cc1cc(Nc2ccc(O)cc2)ccc1N`, the Potency result is “inactive”.
With `CN(C)c1ccc(C2(c3ccc(N(C)C)cc3)OC(=O)c3cc(N(C)C)ccc32)cc1`, the Potency entry was “inactive”.
Same read-out and setting: the same measure for `CO[C@H]1/C=C/O[C@@]2(C)Oc3c(C)c(O)c4c(O)c(c5c(c4c3C2=O)NC2(CCN(CC(C)C)CC2)N=5)=NC(=O)/C(C)=C\C=C\[C@H](C)[C@H](O)[C@@H](C)[C@@H](O)[C@@H](C)[C@H](OC(C)=O)[C@@H]1C`: “inactive”; for `O=C(OCC(COC(=O)c1ccccc1)(COC(=O)c1ccccc1)COC(=O)c1ccccc1)c1ccccc1`: “inactive”.
Turning to `ClC1=C(Cl)C(Cl)(Cl)C(Cl)=C1Cl`, the Potency entry is “inactive”.
Same read-out and setting: the same measure for `CC(=O)Nc1ccc(C(=O)CCl)cc1`: 20 µM (active).
Still for that read-out and setting: the entry for `Nc1ccc2cc3ccccc3cc2c1` is “inactive”; for `c1ccc2c(c1)-c1cccc3c1c-2cc1ccccc13` it is “inactive”.
Still for that read-out and setting: the same measure for `O=C=Nc1ccc(Cc2ccc(N=C=O)cc2)cc1`: “inactive”.
Consider `Cc1cc(O)c(C(C)(C)C)cc1Sc1cc(C(C)(C)C)c(O)cc1C`, for which the Potency is 31.6 µM (active).
Same read-out and setting: the figure for `CCC(C)Nc1ccc(NC(C)CC)cc1` (stereo not drawn) is 12.6 µM (active); for `CNc1ccc(O)cc1` it is 31.6 µM (active); for `C=CC(=O)OCCOCCOC(=O)C=C` it is 31.6 µM (active).
On the same count and under the same terms, the same measure for `c1ccc2c(c1)ccc1cc3c(ccc4ccccc43)cc12`: “inactive”.
Turning to `C/C=C1\C(=O)C[C@H]2[C@@H]3CCC4=CC(=O)CC[C@]4(C)[C@H]3CC[C@]12C`, the Potency result was “inactive”.
On the same count and under the same terms, the same measure for `C=C(C)c1ccccc1`: “inactive”.
The same measure, in the same setting: the same measure for `O=C1OC(O)C(C(Cl)Cl)=C1Cl` (stereo not drawn): “inactive”.

Another experiment in a line: Cell Viability - LYMP1-002 - Assay at 16 hr (AID 948). Particulars: LYMP1-002 lymphoblastoid cell viability; series mostly up to 92.2 µM. Put shortly:
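Seed 2500 LYMP1-002 cells per well in complete medium and hold 5 hr at 37 C. Add compound across a concentration series and incubate 16 hr at 37 C. Add CellTiter-Glo, wait 30 min at room temperature, read luminescence.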
In the case of `Cc1cc(Nc2ccc(O)cc2)ccc1N`, the Potency result is “inactive”.
Consider `CN(C)c1ccc(C2(c3ccc(N(C)C)cc3)OC(=O)c3cc(N(C)C)ccc32)cc1`, for which the Potency entry is “inactive”.
Still for that read-out and setting: the entry for `CO[C@H]1/C=C/O[C@@]2(C)Oc3c(C)c(O)c4c(O)c(c5c(c4c3C2=O)NC2(CCN(CC(C)C)CC2)N=5)=NC(=O)/C(C)=C\C=C\[C@H](C)[C@H](O)[C@@H](C)[C@@H](O)[C@@H](C)[C@H](OC(C)=O)[C@@H]1C` is “inactive”; for `O=C(OCC(COC(=O)c1ccccc1)(COC(=O)c1ccccc1)COC(=O)c1ccccc1)c1ccccc1` it is “inactive”.
On to `ClC1=C(Cl)C(Cl)(Cl)C(Cl)=C1Cl`, for which the Potency entry was “inactive”.
On to `CC(=O)Nc1ccc(C(=O)CCl)cc1`, for which the Potency is 25.1 µM (active).
As to `CC/C(=C(\c1ccccc1)c1ccc(OCCN(C)C)cc1)c1ccc(O)cc1`, the Potency result is “inactive”.
For `Nc1ccc2cc3ccccc3cc2c1`, the Potency result was “inactive”.
Turning to `c1ccc2c(c1)-c1cccc3c1c-2cc1ccccc13`, the Potency result was “inactive”.
On the same count and under the same terms, the same measure for `O=C=Nc1ccc(Cc2ccc(N=C=O)cc2)cc1`: “inactive”; for `O=[N+]([O-])c1cc([N+](=O)[O-])c2ccc(S(=O)(=O)O)cc2c1O`: “inactive”; for `Cc1cc(O)c(C(C)(C)C)cc1Sc1cc(C(C)(C)C)c(O)cc1C`: 50.1 µM (active).
Still for that read-out and setting: the figure for `CCC(C)Nc1ccc(NC(C)CC)cc1` (stereo not drawn) is 15.8 µM (active).
With `O=C1OC2(c3cc(Br)c(O)c(Br)c3Oc3c2cc(Br)c(O)c3Br)c2c(Cl)c(Cl)c(Cl)c(Cl)c21`, the Potency result is “inactive”.
Still for that read-out and setting: the same measure for `Oc1ccc2cc(SSc3ccc4cc(O)ccc4c3)ccc2c1`: 50.1 µM (active); for `c1ccc2c(c1)ccc1cc3c(ccc4ccccc43)cc12`: “inactive”.
The same measure, in the same setting: the entry for `C/C=C1\C(=O)C[C@H]2[C@@H]3CCC4=CC(=O)CC[C@]4(C)[C@H]3CC[C@]12C` is “inactive”; for `C=C(C)c1ccccc1` it is “inactive”.

Values taken from PubChem BioAssay (NCATS).
